In PubChem BioAssay AID485284 (NMMLSC, 2010):
Results with a measured potency or affinity are listed apart.

Assay: inhibitors of CD8+ T cell–vesicle binding, dose response, mouse 2C CD8+ T cells, flow cytometry (AID 485284);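 also: drosophila derived vesicles carrying Ld MHC with QL9 peptide plus B7-1 and ICAM-1; vesicle binding seen as anti-B7-1 PE fluorescence on CD8 gated cells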
Conditions: 2C mouse CD8+ T cell-exosome binding; at 45 µM (top of the series)

Compound | binding remaining, % of control [%]
COC(=O)C1=C(c2c(C)noc2C)C[C@@H]2CC[C@H]1N2C(=O)NCCOc1ccccc1Cl | 124
O=C(Nc1ccc(Cl)cc1)O/N=C(\c1ccccc1)c1ccccn1 | 85.8
COc1ccc2c3c1OC1[C@H](O)CCC4[C@@H](C2)N(C)CC[C@]314 (stereo partly specified) | 230
COC(=O)C1=C(c2ccc(F)cc2F)C[C@@H]2CC[C@H]1N2C(=O)NCCNC(C)=O | 107
CC(C)(O)C(=O)Nc1ccc([N+](=O)[O-])c(C(F)(F)F)c1 | 166
Cc1sc2ncnc(NCC(C)(C)N3CCOCC3)c2c1C | 133
